{
  "source": "PubChem BioAssay (NCATS)",
  "note": "Values without a mark were called inactive. Records with an inconclusive call do not appear. Activity calls are given as the source filed them. The call rests on the fitted dose curve; in most records, active means well fitted cell-killing curve with a large enough effect; inconclusive means small, poorly fitted or top-dose-only effect; inactive means flat fitted curve, though single readings scatter.",
  "data": [
    {"assay": "Cell Viability - LYMP2-026 (AID 989); further: on the % scale 0 is the no-effect control and ±100 the full control effect; nearly all actives have a fitted effect of over 50% in size", "settings": "LYMP2-026 lymphoblastoid cell viability, qHTS; series mostly up to 92.2 µM; activity change, negative = cytotoxic: at the top concentration", "in_short": "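Cytotoxicity read as ATP-dependent luminescence (CellTiter-Glo, 30 min room temperature) after 24 h compound treatment at 37 C. LYMP2-026 lymphoblastoid line seeded at 2500 cells/well; AC50 derived by standard Hill equation.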", "units": {"activity change, negative = cytotoxic": "%"}, "values": [
      {"smiles": "C=CCn1c(=O)n(CC=C)c(=O)n(CC=C)c1=O", "activity change, negative = cytotoxic": 3.6},
      {"smiles": "Nc1nc(-c2ccccc2)cs1", "activity change, negative = cytotoxic": -3.11},
      {"smiles": "Cc1ccc(C(=O)O)cc1", "activity change, negative = cytotoxic": -4.58},
      {"smiles": "CCC(=O)/C=C/C1C(C)=CCCC1(C)C", "note": "(stereo unspecified)", "activity change, negative = cytotoxic": -11.3},
      {"smiles": "O=C(O)c1ccccc1[N+](=O)[O-]", "activity change, negative = cytotoxic": -1.93},
      {"smiles": "Nc1cccc(N)c1", "activity change, negative = cytotoxic": 2.48},
      {"smiles": "CN(C)c1cccc(O)c1", "activity change, negative = cytotoxic": 2.44},
      {"smiles": "CC(C)(C)OCC1CO1", "note": "(stereo unspecified)", "activity change, negative = cytotoxic": 3.48},
      {"smiles": "Cc1cc(C2(c3cc(C)c(O)cc3C)OS(=O)(=O)c3ccccc32)c(C)cc1O", "activity change, negative = cytotoxic": -24.1},
      {"smiles": "O=[N+]([O-])c1ccccc1CCO", "activity change, negative = cytotoxic": -1.15},
      {"smiles": "COCCOC(=O)c1ccccc1C(=O)OCCOC", "activity change, negative = cytotoxic": 6.21},
      {"smiles": "O=C(O)c1cccc([N+](=O)[O-])c1", "activity change, negative = cytotoxic": -1.37},
      {"smiles": "CCCCCNCCCCC", "activity change, negative = cytotoxic": -1.35},
      {"smiles": "CCCCOCCOCCSC#N", "activity change, negative = cytotoxic": 2.64},
      {"smiles": "CC1(N)CCC(C(C)(C)N)CC1", "note": "(stereo unspecified)", "activity change, negative = cytotoxic": 0.766},
      {"smiles": "CCCCC(CC)CNCC(CC)CCCC", "note": "(stereo unspecified)", "activity change, negative = cytotoxic": 10.5},
      {"smiles": "Nc1nc(CC(=O)O)cs1", "activity change, negative = cytotoxic": -4},
      {"smiles": "N#Cc1ccccc1", "activity change, negative = cytotoxic": -5.66},
      {"smiles": "O=[N+]([O-])c1ccc(Cl)cc1Cl", "activity change, negative = cytotoxic": -9.45},
      {"smiles": "CC(O)COC(C)(C)C", "note": "(stereo unspecified)", "activity change, negative = cytotoxic": 0.0235},
      {"smiles": "CC(C)C(C)C", "activity change, negative = cytotoxic": -0.0868},
      {"smiles": "CCN(C(=O)N(CC)c1ccccc1)c1ccccc1", "activity change, negative = cytotoxic": -0.986},
      {"smiles": "O=C(O)c1ccc(CO)o1", "activity change, negative = cytotoxic": -7.46},
      {"smiles": "Cc1ccc(C)o1", "activity change, negative = cytotoxic": -3.9},
      {"smiles": "O=CNc1ccccc1", "activity change, negative = cytotoxic": 3.43},
      {"smiles": "CC(=O)OCCC(C)C", "activity change, negative = cytotoxic": 4.06},
      {"smiles": "CC(=O)c1ccccn1", "activity change, negative = cytotoxic": -7.51}
    ]},
    {"assay": "Cell Viability - LYMP1-002 - Assay at 24 hr (AID 993); further: potency means the concentration at half of the fitted maximal effect; on activity change, negative = cytotoxicity: on the % scale 0 is the no-effect control and ±100 the full control effect", "settings": "LYMP1-002 lymphoblastoid cells viability; series mostly up to 92.2 µM; activity change, negative = cytotoxicity: at the top concentration", "in_short": "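qHTS cytotoxicity at 24 h: CellTiter-Glo ATP luminescence in lymphoblastoid line LYMP1-002 incubated with compound at 37 °C. Concentration-response modeled with the Hill equation for AC50; tetraoctylammonium bromide served as positive control.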", "units": {"activity change, negative = cytotoxicity": "%"}, "values": [
      {"smiles": "C=CCn1c(=O)n(CC=C)c(=O)n(CC=C)c1=O", "activity change, negative = cytotoxicity": 4.12},
      {"smiles": "Nc1nc(-c2ccccc2)cs1", "activity change, negative = cytotoxicity": -3.8},
      {"smiles": "CCCCC/C=C/C=C/C=O", "activity change, negative = cytotoxicity": -7.38},
      {"smiles": "Cc1ccc(C(=O)O)cc1", "activity change, negative = cytotoxicity": 0.567},
      {"smiles": "CCC(=O)/C=C/C1C(C)=CCCC1(C)C", "note": "(stereo unspecified)", "activity change, negative = cytotoxicity": 1.38},
      {"smiles": "O=C(O)c1ccccc1[N+](=O)[O-]", "activity change, negative = cytotoxicity": 0.688},
      {"smiles": "Nc1cccc(N)c1", "activity change, negative = cytotoxicity": 2.23},
      {"smiles": "CN(C)c1cccc(O)c1", "activity change, negative = cytotoxicity": -1.47},
      {"smiles": "O=C(O)c1ccc(C(=O)O)cc1", "activity change, negative = cytotoxicity": 5.46},
      {"smiles": "NCCCCCCN", "activity change, negative = cytotoxicity": 2.06},
      {"smiles": "CC(C)(C)OCC1CO1", "note": "(stereo unspecified)", "activity change, negative = cytotoxicity": -2.11},
      {"smiles": "Cc1cc(C2(c3cc(C)c(O)cc3C)OS(=O)(=O)c3ccccc32)c(C)cc1O", "activity change, negative = cytotoxicity": -7.4},
      {"smiles": "COc1cccc(N)c1", "activity change, negative = cytotoxicity": -6.34},
      {"smiles": "CCCCC(CC)CO", "note": "(stereo unspecified)", "activity change, negative = cytotoxicity": -1.1},
      {"smiles": "COCCOC(=O)c1ccccc1C(=O)OCCOC", "activity change, negative = cytotoxicity": -0.161},
      {"smiles": "O=C(O)c1cccc([N+](=O)[O-])c1", "activity change, negative = cytotoxicity": -1.11},
      {"smiles": "CCCCCNCCCCC", "activity change, negative = cytotoxicity": 0.56},
      {"smiles": "CCCCC(CC)CNCC(CC)CCCC", "note": "(stereo unspecified)", "activity change, negative = cytotoxicity": 6.94},
      {"smiles": "Nc1nc(CC(=O)O)cs1", "activity change, negative = cytotoxicity": 1.86},
      {"smiles": "N#Cc1ccccc1", "activity change, negative = cytotoxicity": -4.71},
      {"smiles": "O=[N+]([O-])c1ccc(Cl)cc1Cl", "activity change, negative = cytotoxicity": -1.76},
      {"smiles": "C=CCCCCCCC=C", "activity change, negative = cytotoxicity": 0.365},
      {"smiles": "CC(O)COC(C)(C)C", "note": "(stereo unspecified)", "activity change, negative = cytotoxicity": 6.86},
      {"smiles": "CC(C)C(C)C", "activity change, negative = cytotoxicity": -6.2},
      {"smiles": "CCN(C(=O)N(CC)c1ccccc1)c1ccccc1", "activity change, negative = cytotoxicity": -1.51},
      {"smiles": "O=C(O)c1ccc(CO)o1", "activity change, negative = cytotoxicity": -5.85},
      {"smiles": "Cc1ccc(C)o1", "activity change, negative = cytotoxicity": -0.255},
      {"smiles": "O=CNc1ccccc1", "activity change, negative = cytotoxicity": -3.09},
      {"smiles": "CC(=O)OCCC(C)C", "activity change, negative = cytotoxicity": 5.36},
      {"smiles": "Cc1cccc(Br)c1", "activity change, negative = cytotoxicity": -8.74},
      {"smiles": "NC(=S)NNC(N)=S", "activity change, negative = cytotoxicity": 0.687},
      {"smiles": "Cc1cccc2cccnc12", "activity change, negative = cytotoxicity": -5.14},
      {"smiles": "CC(=O)c1ccccn1", "activity change, negative = cytotoxicity": 3.25},
      {"smiles": "CC1=C(/C=C/C(C)=C/C=C/C(C)=C\\C=O)C(C)(C)CCC1", "Potency": "63.1 µM (active)"}
    ]},
    {"assay": "Cell Viability - LYMP1-002 - Assay at 40 hr (AID 994); further: nearly all actives have a fitted effect of over 60% in size; further: potency means the concentration at half of the fitted maximal effect;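 on viability change, negative = cytotoxic: 0% = DMSO only and full inhibition = 92 µM tetraoctylammonium bromide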", "settings": "LYMP1-002 lymphoblastoid cell viability; series mostly up to 92.2 µM; viability change, negative = cytotoxic: at the top concentration", "in_short": "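Cytotoxicity was read as loss of cellular ATP (CellTiter-Glo luminescence) after 40 hr compound exposure at 37 C of 2500 LYMP1-002 lymphoblastoid cells per well. Concentration-response data were fitted with the standard Hill equation to give AC50.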", "units": {"viability change, negative = cytotoxic": "%"}, "values": [
      {"smiles": "C=CCn1c(=O)n(CC=C)c(=O)n(CC=C)c1=O", "viability change, negative = cytotoxic": -6.3},
      {"smiles": "Nc1nc(-c2ccccc2)cs1", "viability change, negative = cytotoxic": -12.6},
      {"smiles": "CCCCC/C=C/C=C/C=O", "viability change, negative = cytotoxic": -5.01},
      {"smiles": "Cc1ccc(C(=O)O)cc1", "viability change, negative = cytotoxic": 2.44},
      {"smiles": "CCC(=O)/C=C/C1C(C)=CCCC1(C)C", "note": "(stereo unspecified)", "viability change, negative = cytotoxic": -6.3},
      {"smiles": "O=C(O)c1ccccc1[N+](=O)[O-]", "viability change, negative = cytotoxic": -11.8},
      {"smiles": "Nc1cccc(N)c1", "viability change, negative = cytotoxic": -6.14},
      {"smiles": "CN(C)c1cccc(O)c1", "viability change, negative = cytotoxic": -0.631},
      {"smiles": "O=C(O)c1ccc(C(=O)O)cc1", "viability change, negative = cytotoxic": -1.88},
      {"smiles": "NCCCCCCN", "viability change, negative = cytotoxic": -4.71},
      {"smiles": "CC(C)(C)OCC1CO1", "note": "(stereo unspecified)", "viability change, negative = cytotoxic": -4.92},
      {"smiles": "Cc1cc(C2(c3cc(C)c(O)cc3C)OS(=O)(=O)c3ccccc32)c(C)cc1O", "viability change, negative = cytotoxic": -16.5},
      {"smiles": "Cc1ccccc1C(=O)O", "viability change, negative = cytotoxic": -1.92},
      {"smiles": "CC(C)(C)OC=O", "viability change, negative = cytotoxic": -6.36},
      {"smiles": "COc1cccc(N)c1", "viability change, negative = cytotoxic": 2.07},
      {"smiles": "CCCCC(CC)CO", "note": "(stereo unspecified)", "viability change, negative = cytotoxic": 0.19},
      {"smiles": "O=[N+]([O-])c1ccccc1CCO", "viability change, negative = cytotoxic": -2.57},
      {"smiles": "COCCOC(=O)c1ccccc1C(=O)OCCOC", "viability change, negative = cytotoxic": -6.99},
      {"smiles": "O=C(O)c1cccc([N+](=O)[O-])c1", "viability change, negative = cytotoxic": -1.7},
      {"smiles": "CCCCCNCCCCC", "viability change, negative = cytotoxic": -5.35},
      {"smiles": "CCCCOCCOCCSC#N", "viability change, negative = cytotoxic": -2.8},
      {"smiles": "CC1(N)CCC(C(C)(C)N)CC1", "note": "(stereo unspecified)", "viability change, negative = cytotoxic": 1.96},
      {"smiles": "CCCCC(CC)CNCC(CC)CCCC", "note": "(stereo unspecified)", "viability change, negative = cytotoxic": -1.96},
      {"smiles": "Nc1nc(CC(=O)O)cs1", "viability change, negative = cytotoxic": -6.16},
      {"smiles": "N#Cc1ccccc1", "viability change, negative = cytotoxic": 1.25},
      {"smiles": "O=[N+]([O-])c1ccc(Cl)cc1Cl", "viability change, negative = cytotoxic": -2.01},
      {"smiles": "C=CCCCCCCC=C", "viability change, negative = cytotoxic": -8.24},
      {"smiles": "CC(O)COC(C)(C)C", "note": "(stereo unspecified)", "viability change, negative = cytotoxic": 1.19},
      {"smiles": "CC(C)C(C)C", "viability change, negative = cytotoxic": -0.85},
      {"smiles": "CCN(C(=O)N(CC)c1ccccc1)c1ccccc1", "viability change, negative = cytotoxic": -6.71},
      {"smiles": "O=C(O)c1ccc(CO)o1", "viability change, negative = cytotoxic": -4.54},
      {"smiles": "Cc1ccc(C)o1", "viability change, negative = cytotoxic": -0.104},
      {"smiles": "O=CNc1ccccc1", "viability change, negative = cytotoxic": -4.19},
      {"smiles": "NS(=O)(=O)O", "viability change, negative = cytotoxic": 1.09},
      {"smiles": "CC(=O)OCCC(C)C", "viability change, negative = cytotoxic": 0.013},
      {"smiles": "Cc1cccc(Br)c1", "viability change, negative = cytotoxic": -0.759},
      {"smiles": "NC(=S)NNC(N)=S", "viability change, negative = cytotoxic": 2.32},
      {"smiles": "Cc1cccc2cccnc12", "viability change, negative = cytotoxic": -1.38},
      {"smiles": "CC(=O)c1ccccn1", "viability change, negative = cytotoxic": -1.34},
      {"smiles": "CC1=C(/C=C/C(C)=C/C=C/C(C)=C\\C=O)C(C)(C)CCC1", "Potency": "50.1 µM (active)"}
    ]}
  ]
}
